Most compounds without a hit are left out; they make up all but 8.1% or so of the library.
ELG1 repair inh: ELG1-dependent DNA repair inhibition; HEK293T ELG1-luciferase reporter, luminescence, 16 h; DNA damage induced by 5-fluorouridine; Potency, µM (highest dose often 46.1 µM), without a hit: at the top dose activity change, negative = inhibition, most hits filed as inhibitors; 2.3% of 330,000 active; AID 504467; note: % is set by controls: 0 for no effect and ±100 for the full control effect; nearly all actives have a fitted effect of over 55% in size
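Overnight (16 hr) co-exposure of 2,000 cells/well to 5-fluorouridine and compound at 37 °C preceded detection. Luciferase was quantified via ONE-Glo luminescence; loss of signal denotes inhibition.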
SW480 rerep: induces DNA re-replication in SW480 colon adenocarcinoma cells | SW480 DNA re-replication, Hoechst DNA content imaging, 48 h | 1.8% of 340,000 active | Potency, µM (series often up to 46.1 µM), inactives show at the top dose re-replication activation, most hits filed as activators; note: % of control where 0% means no effect; nearly all actives have a fitted effect of over 55% in size
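Quantitative HTS format with DMSO vehicle controls; 48 hr drug incubation at 37 C, then 40 min Hoechst staining and scanning imager measurement at 405 nm excitation.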
MCF10A rerep: inducers of DNA re-replication in MCF 10A breast cells | AID 624296 | MCF 10A DNA re-replication, Hoechst nuclear intensity, 48 h | Potency, µM (titrated, usually from 46.1 µM), for the others: at the top dose activity, positive = re-replication, actives largely listed as activators | 2.9% of 350,000 active; note: % of control where 0% means no effect; nearly all actives have a fitted effect of over 50% in size
KB-V1 cytotox: KB-V1 MDR subline cytotoxicity. Potency, µM (doses to about 46.1 µM), actives largely listed as cytotoxic. 3.4% of 400,000 active. KB-V1 MDR cells viability, CellTiter-Glo, 72 h. AID 1347076; note: % is set by controls: 0 for no effect and ±100 for the full control effect; nearly all actives have a fitted effect of over 60% in size
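Cytotoxicity toward P-gp-expressing KB-V1 cells was determined as loss of CellTiter-Glo luminescence after 72 h at 37 degrees C. Compounds were tested in quantitative HTS format across a concentration range, with curves fitted to normalized data.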
KB-3-1 tox: KB-3-1 parental cell cytotoxicity. 1.4% of 400,000 active. KB-3-1 viability, CellTiter-Glo ATP luminescence, 72 h. Potency, µM (doses to about 46.1 µM), actives largely listed as cytotoxic. AID 1347075; note: % is set by controls: 0 for no effect and ±100 for the full control effect; nearly all actives have a fitted effect of over 60% in size
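Here the drug-naive KB-3-1 line serves as comparator for MDR sub-line selectivity; cells received compound titrations, 72 h at 37 °C, then CellTiter-Glo readout.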
The depositor's hits bear a star; [ ] = another dose, or the depositor's remark. Calls come from the whole dose curve; as a rule, active = well fitted curve in the direction sought with a large enough effect; inconclusive = small, poorly fitted or top-dose-only effect, or another doubt; inactive = no such curve, though single readings can be large; an effect the other way counts as inactive or inconclusive. Potency is the fitted concentration of half-maximal effect.

`O=C(Nc1nnc(SCc2ccc(F)cc2)s1)c1ccc2ncsc2c1` gave ELG1 repair inh inconclusive, SW480 rerep -4.9%, MCF10A rerep inconclusive, KB-V1 cytotox inconclusive and KB-3-1 tox inactive.
For NC(=O)c1sc2nc3c(c(-c4ccc(Cl)cc4)c2c1N)CCCC3 the results were ELG1 repair inh inconclusive, SW480 rerep inconclusive, MCF10A rerep inconclusive, KB-V1 cytotox 2.91µM* and KB-3-1 tox inconclusive.
For Cc1nn(C)c(C(=O)N/N=C/c2cccc(Oc3ccccc3)c2)c1Br the results were ELG1 repair inh 14.7%, SW480 rerep -0.9%, MCF10A rerep 5.9%, KB-V1 cytotox inactive and KB-3-1 tox inactive.
For OC(Cn1cncn1)(c1ccccc1)c1ccccc1 the results were ELG1 repair inh 7.1%, SW480 rerep 2.6%, MCF10A rerep 9.5%, KB-V1 cytotox inactive and KB-3-1 tox inactive.
`COc1ccc([C@@H]2CC=C(C(=O)O)[C@H](c3ccc(C(C)(C)C)cc3)N2S(=O)(=O)c2ccc(C)cc2)cc1OC` gave ELG1 repair inh -13.6%, SW480 rerep inconclusive, MCF10A rerep inconclusive, KB-V1 cytotox inactive and KB-3-1 tox inactive.
COC(=O)C1=CN(Cc2cccs2)C=C(C(=O)OC)C1c1cccc(Cl)c1 was read as ELG1 repair inh inconclusive, SW480 rerep inconclusive, MCF10A rerep 7.31µM*, KB-V1 cytotox inconclusive and KB-3-1 tox inactive.
CCN(CCNC(=O)CS(=O)(=O)Cc1nc(-c2cccc(OC)c2)oc1C)c1ccccc1 was read as ELG1 repair inh 18.4µM*, SW480 rerep 7.0%, MCF10A rerep inconclusive, KB-V1 cytotox inconclusive and KB-3-1 tox inactive.
Screening O=C(NCCC1=CCCCC1)C(=O)NCC1OCCCN1S(=O)(=O)c1ccccc1 (stereo not drawn) returned ELG1 repair inh -2.7%, SW480 rerep -2.2%, MCF10A rerep -2.1%, KB-V1 cytotox 9.2µM* and KB-3-1 tox inactive.
For O=C(N/N=C/c1ccc2c(c1)OCO2)c1ccc(NC(=O)c2ccccc2Cl)cc1 the results were ELG1 repair inh 13µM*, SW480 rerep -5.7%, MCF10A rerep inconclusive, KB-V1 cytotox inactive and KB-3-1 tox inactive.
`Clc1cncc(Cl)c1N/N=C/c1ccncc1` gave ELG1 repair inh inconclusive, SW480 rerep -3.3%, MCF10A rerep 16.5%, KB-V1 cytotox inconclusive and KB-3-1 tox inactive.
For CC1(C)Nc2ccc(O)cc2-c2c1ssc2=S the results were ELG1 repair inh 11.6µM*, SW480 rerep -5.1%, MCF10A rerep inconclusive, KB-V1 cytotox inactive and KB-3-1 tox inactive.
COc1ccc(S(=O)(=O)N2CCOCC2)cc1NC(=O)c1ccc(-n2nc(C)cc2C)cc1 was read as ELG1 repair inh 0.9%, SW480 rerep -13.6%, MCF10A rerep 6.8%, KB-V1 cytotox inactive and KB-3-1 tox inactive.
`Cc1cc(C(=O)CSc2nnc(Nc3ccccc3)s2)c(C)n1CC1CCCO1` (stereo not drawn) gave ELG1 repair inh 18.4µM*, SW480 rerep inconclusive, MCF10A rerep 26.9%, KB-V1 cytotox inconclusive and KB-3-1 tox inactive.
For Cn1c(NCc2ccccc2)nc2c1c(=O)n(Cc1ccc(Br)cc1)c(=O)n2C the results were ELG1 repair inh 20.6µM*, SW480 rerep -3.3%[9.22 µM], MCF10A rerep inconclusive, KB-V1 cytotox inactive and KB-3-1 tox inactive.
Screening O=[N+]([O-])c1ccc(C2Oc3ccccc3C3CC(c4ccccc4)=NN32)s1 (stereo not drawn) returned ELG1 repair inh inconclusive, SW480 rerep 23.1µM* and MCF10A rerep 14.6µM*.
`COc1ccc(CCN(C)C(=O)c2cnc(C)cn2)cc1OC` gave ELG1 repair inh 0.0%, SW480 rerep -9.5%, MCF10A rerep -1.3%, KB-V1 cytotox inactive and KB-3-1 tox inactive.
`COc1ccc(NC(=O)CSc2nnnn2C)c([N+](=O)[O-])c1` gave ELG1 repair inh -14.4%, SW480 rerep -3.9%, MCF10A rerep 3.0%, KB-V1 cytotox inactive and KB-3-1 tox inactive.
Screening C[C@@H]1C[C@H](Nc2ccccc2)c2ccccc2N1C(=O)c1cccnc1 returned ELG1 repair inh inconclusive, SW480 rerep inconclusive, MCF10A rerep 13µM*, KB-V1 cytotox inconclusive and KB-3-1 tox inconclusive.
O=c1cc(CCl)nc(Cc2c(Cl)cccc2Cl)[nH]1 was read as SW480 rerep inconclusive, MCF10A rerep 18.4µM*, KB-V1 cytotox inconclusive and KB-3-1 tox inconclusive.
Screening CC(C)=C[C@@H]1C[C@H](C)[C@H]2CC[C@H](C)c3c(O)c(O)c(C)c1c32 returned ELG1 repair inh 19.8%, SW480 rerep 13.8%, MCF10A rerep inconclusive, KB-V1 cytotox inactive and KB-3-1 tox inactive.
Screening N#CC1=C(SCC(=O)c2ccc(Br)cc2)NC2=C(C(=O)CCC2)C1c1ccco1 (stereo not drawn) returned ELG1 repair inh 13µM*, SW480 rerep 12.6µM*, MCF10A rerep 7.94µM*, KB-V1 cytotox 20.6µM* and KB-3-1 tox 10.3µM*.
O=C(C1CCN(S(=O)(=O)N2CCC3(CC2)OCCO3)CC1)N1CCN(Cc2ccccc2)CC1 was read as ELG1 repair inh -7.8%, SW480 rerep 5.8µM*, MCF10A rerep inconclusive, KB-V1 cytotox inactive and KB-3-1 tox inactive.
COc1ccc(/C=N/Nc2nc(=O)[nH]nc2C)cc1OC was read as ELG1 repair inh -6.7%, SW480 rerep 2.91µM*, MCF10A rerep inconclusive, KB-V1 cytotox inactive and KB-3-1 tox inactive.
Screening O=C(NNC(=O)C12CC3CC(CC(O)(C3)C1)C2)c1ccccc1O returned ELG1 repair inh -3.2%, SW480 rerep 16.4µM*, MCF10A rerep 2.7%, KB-V1 cytotox inactive and KB-3-1 tox inconclusive.
Screening CSc1nc2c(c(-c3ccc(O)cc3)c1C#N)CCC2 returned ELG1 repair inh -3.4%, SW480 rerep 9.1%, MCF10A rerep 25.9µM*, KB-V1 cytotox inactive and KB-3-1 tox inconclusive.
`Clc1cccc(Cl)c1CSc1nnc(CN2CCOCC2)n1-c1ccccc1` gave ELG1 repair inh -4.7%, SW480 rerep -12.6%, MCF10A rerep inconclusive, KB-V1 cytotox inactive and KB-3-1 tox inactive.
COc1ccc(N/C=C(\C#N)c2nc3ccccc3n2C)c(OC)c1 was read as ELG1 repair inh 25.9µM*, SW480 rerep 17.0%, MCF10A rerep inconclusive, KB-V1 cytotox 20.6µM* and KB-3-1 tox inactive.
For CC[C@@]1(c2ccccc2)C(=O)N(C(=O)OC)N1C(=O)OC the results were ELG1 repair inh -25.8%, SW480 rerep 4.0%, MCF10A rerep inconclusive, KB-V1 cytotox inactive and KB-3-1 tox inactive.
Oc1ccc(-c2csc(Nc3ncccn3)n2)cc1 was read as ELG1 repair inh inconclusive, SW480 rerep -5.3%, MCF10A rerep 4.2%, KB-V1 cytotox inactive and KB-3-1 tox inactive.

Compound activity: PubChem, National Center for Advancing Translational Sciences (NCATS)
